{"source": "PubChem BioAssay (NCI)", "key": {"[1]": {"assay": "NCI Yeast Anticancer Drug Screen. Data for the rad52 strain (AID 147);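 note: 0% = growth of vehicle-treated control cultures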", "details": "S. cerevisiae rad52 mutant growth inhibition, active compounds read high", "in_short": "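Screen used a yeast mutant impaired in DNA repair. After compound exposure, growth was measured. Values reflect inhibition compared with vehicle-treated cells.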"}, "[2]": {"assay": "NCI Yeast Anticancer Drug Screen. Data for the wt1 strain (AID 149);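 note: 0% = growth of vehicle-treated wt1 cultures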", "details": "S. cerevisiae wt1 strain (SPY 50644) growth inhibition, active compounds read high", "in_short": "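Using yeast strain wt1, compound-induced growth inhibition was determined against vehicle-treated cultures.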"}, "[3]": {"assay": "NCI Yeast Anticancer Drug Screen. Data for the mgt1 strain (AID 153)", "details": "S. cerevisiae mgt1 mutant growth inhibition, active compounds read high", "in_short": "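Genetically defined yeast (mgt1) treated with compound; inhibition of growth expressed against vehicle-treated controls.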"}, "[4]": {"assay": "NCI Yeast Anticancer Drug Screen. Data for the rad50 strain (AID 155);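 note: 0% = growth of vehicle-only cultures of the same strain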", "details": "S. cerevisiae rad50 strain growth inhibition, active compounds read high", "in_short": "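Relative growth inhibition (compound vs vehicle) was measured in yeast with a defined repair-gene alteration.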"}, "[5]": {"assay": "NCI Yeast Anticancer Drug Screen. Data for the mec2-1 strain (AID 157)", "details": "S. cerevisiae mec2-1 strain, active compounds read high", "in_short": "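Readout is yeast growth inhibition, normalised to vehicle-treated controls, in the mec2-1 strain exposed to compound.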"}, "[6]": {"assay": "NCI Yeast Anticancer Drug Screen. Data for the rad14 strain (AID 159);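 note: 0% = growth of vehicle-treated control cultures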", "details": "S. cerevisiae rad14 strain growth inhibition, active compounds read high", "in_short": "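Screen for anticancer potential: a yeast strain altered in DNA damage repair is grown with compound, and reduced growth is quantified against vehicle controls.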"}, "[7]": {"assay": "NCI Yeast Anticancer Drug Screen. Data for the CLN2oe strain (AID 163);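 note: 0% = growth of vehicle-only control cultures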", "details": "S. cerevisiae CLN2oe strain, active compounds read high", "in_short": "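Values reflect how much compound exposure reduced yeast growth, referenced to vehicle-exposed cells. Assay organism is a strain with a defined genetic change affecting cell-cycle control.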"}, "[8]": {"assay": "NCI Yeast Anticancer Drug Screen. Data for the cln2 rad14 strain (AID 165);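 note: 0% = growth equal to vehicle treated cultures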", "details": "S. cerevisiae cln2 rad14 strain, active compounds read high", "in_short": "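Relative to vehicle controls, growth inhibition of compound-treated cln2 rad14 yeast was recorded.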"}, "[9]": {"assay": "NCI Yeast Anticancer Drug Screen. Data for the bub3 strain (AID 167)", "details": "S. cerevisiae bub3 mutant strain, active compounds read high", "in_short": "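Screening used yeast with an engineered genetic alteration affecting cell cycle control. Compound-exposed cultures were compared with vehicle cultures, and reduced growth was taken as inhibition.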"}, "[10]": {"assay": "NCI Yeast Anticancer Drug Screen. Data for the mlh1 strain (AID 171);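 note: 0% = growth of vehicle-treated control cultures of the same strain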", "details": "S. cerevisiae mlh1 strain growth inhibition, active compounds read high", "in_short": "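Steps: expose the defined-mutant yeast strain to compound; expose a parallel culture to vehicle; measure growth; express compound effect as inhibition relative to the vehicle culture.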"}, "[11]": {"assay": "NCI Yeast Anticancer Drug Screen. Data for the sgs1 strain (AID 173);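 note: 0% = growth of vehicle-only control cultures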", "details": "S. cerevisiae sgs1 mutant, active compounds read high", "in_short": "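Treat defined-mutant yeast with compound; measure growth; calculate inhibition relative to vehicle-treated cells.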"}, "[12]": {"assay": "NCI Yeast Anticancer Drug Screen. Data for the mlh1 rad18 strain (AID 175)", "details": "S. cerevisiae mlh1 rad18 strain growth inhibition, active compounds read high", "in_short": "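Test agents were incubated with a yeast strain of defined genotype (DNA damage repair defect). Inhibition of growth was derived by comparison with vehicle-exposed cultures.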"}, "[13]": {"assay": "NCI Yeast Anticancer Drug Screen. Data for the rad18 strain (AID 177)", "details": "S. cerevisiae rad18 mutant growth inhibition, active compounds read high", "in_short": "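A genetically defined yeast mutant impaired in DNA damage repair was treated with test compounds, then its growth was measured against cultures receiving vehicle alone.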"}, "[14]": {"details": "at 5.0 µM (retest, dose inferred, filed as 0.5)"}, "[15]": {"details": "at 50.0 µM (retest, dose inferred, filed as 5.0)"}}, "note": "This is part of a sample that, as a whole, favours compounds with a hit. Of some 79,000 tested, about 15% had one in any assay. Unmarked numbers belong to inactive results. Calls of active or inactive are those of the source. Cut-off read from the data, not from the text of the source: active = growth inhibition above about 70%; inactive = the rest.", "data": [{"compound": "O=c1[nH]c2c([N+](=O)[O-])cccc2c2ccccc12", "values": [{"measurement": "growth inhibition", "setting": "[1]; at 1.2 µM", "value": -1, "unit": "%"}, {"measurement": "growth inhibition", "setting": "[1]; at 3.7 µM", "value": 0, "unit": "%"}, {"measurement": "growth inhibition", "setting": "[1]; at 11.0 µM", "value": 6, "unit": "%"}, {"measurement": "growth inhibition", "setting": "[1]; at 33.0 µM", "value": 40, "unit": "%"}, {"measurement": "growth inhibition", "setting": "[1]; at 100.0 µM", "value": "89% (active)"}, {"measurement": "growth inhibition", "setting": "[2]; at 1.2 µM", "value": -3, "unit": "%"}, {"measurement": "growth inhibition", "setting": "[2]; at 3.7 µM", "value": -2, "unit": "%"}, {"measurement": "growth inhibition", "setting": "[2]; at 11.0 µM", "value": -2, "unit": "%"}, {"measurement": "growth inhibition", "setting": "[2]; at 33.0 µM", "value": 5, "unit": "%"}, {"measurement": "growth inhibition", "setting": "[2]; at 100.0 µM", "value": "73% (active)"}, {"measurement": "growth inhibition", "setting": "[3]; at 1.2 µM", "value": -4, "unit": "%"}, {"measurement": "growth inhibition", "setting": "[3]; at 3.7 µM", "value": -3, "unit": "%"}, {"measurement": "growth inhibition", "setting": "[3]; at 11.0 µM", "value": -3, "unit": "%"}, {"measurement": "growth inhibition", "setting": "[3]; at 33.0 µM", "value": 19, "unit": "%"}, {"measurement": "growth inhibition", "setting": "[3]; at 100.0 µM", "value": "90% (active)"}, {"measurement": "growth inhibition", "setting": "[4]; at 1.2 µM", "value": 2, "unit": "%"}, {"measurement": "growth inhibition", "setting": "[4]; at 3.7 µM", "value": -42, "unit": "%"}, {"measurement": "growth inhibition", "setting": "[4]; [14]", "value": 7, "unit": "%"}, {"measurement": "growth inhibition", "setting": "[4]; at 11.0 µM", "value": 33, "unit": "%"}, {"measurement": "growth inhibition", "setting": "[4]; at 33.0 µM", "value": 53, "unit": "%"}, {"measurement": "growth inhibition", "setting": "[4]; [15]", "value": "80% (active)"}, {"measurement": "growth inhibition", "setting": "[4]; at 50.0 µM", "value": "96.2% (active)"}, {"measurement": "growth inhibition", "setting": "[4]; at 100.0 µM", "value": "95% (active)"}, {"measurement": "growth inhibition", "setting": "[5]; at 1.2 µM", "value": 0, "unit": "%"}, {"measurement": "growth inhibition", "setting": "[5]; at 3.7 µM", "value": 0, "unit": "%"}, {"measurement": "growth inhibition", "setting": "[5]; [14]", "value": 4, "unit": "%"}, {"measurement": "growth inhibition", "setting": "[5]; at 11.0 µM", "value": 3, "unit": "%"}, {"measurement": "growth inhibition", "setting": "[5]; at 33.0 µM", "value": 17, "unit": "%"}, {"measurement": "growth inhibition", "setting": "[5]; [15]", "value": 52, "unit": "%"}, {"measurement": "growth inhibition", "setting": "[5]; at 50.0 µM", "value": "96% (active)"}, {"measurement": "growth inhibition", "setting": "[5]; at 100.0 µM", "value": "89% (active)"}, {"measurement": "growth inhibition", "setting": "[6]; at 1.2 µM", "value": 2, "unit": "%"}, {"measurement": "growth inhibition", "setting": "[6]; at 3.7 µM", "value": 5, "unit": "%"}, {"measurement": "growth inhibition", "setting": "[6]; at 11.0 µM", "value": 12, "unit": "%"}, {"measurement": "growth inhibition", "setting": "[6]; at 33.0 µM", "value": 24, "unit": "%"}, {"measurement": "growth inhibition", "setting": "[6]; at 100.0 µM", "value": "86% (active)"}, {"measurement": "growth inhibition", "setting": "[7]; at 1.2 µM", "value": -13, "unit": "%"}, {"measurement": "growth inhibition", "setting": "[7]; at 3.7 µM", "value": -15, "unit": "%"}, {"measurement": "growth inhibition", "setting": "[7]; at 11.0 µM", "value": -16, "unit": "%"}, {"measurement": "growth inhibition", "setting": "[7]; at 33.0 µM", "value": -29, "unit": "%"}, {"measurement": "growth inhibition", "setting": "[7]; at 100.0 µM", "value": 12, "unit": "%"}, {"measurement": "growth inhibition", "setting": "[8]; [14]", "value": -13, "unit": "%"}, {"measurement": "growth inhibition", "setting": "[8]; [15]", "value": 11, "unit": "%"}, {"measurement": "growth inhibition", "setting": "[8]; at 50.0 µM", "value": "93% (active)"}, {"measurement": "growth inhibition", "setting": "[9]; at 1.2 µM", "value": -4, "unit": "%"}, {"measurement": "growth inhibition", "setting": "[9]; at 3.7 µM", "value": -6, "unit": "%"}, {"measurement": "growth inhibition", "setting": "[9]; [14]", "value": 3, "unit": "%"}, {"measurement": "growth inhibition", "setting": "[9]; at 11.0 µM", "value": 0, "unit": "%"}, {"measurement": "growth inhibition", "setting": "[9]; at 33.0 µM", "value": 28, "unit": "%"}, {"measurement": "growth inhibition", "setting": "[9]; [15]", "value": "72% (active)"}, {"measurement": "growth inhibition", "setting": "[9]; at 50.0 µM", "value": "95% (active)"}, {"measurement": "growth inhibition", "setting": "[9]; at 100.0 µM", "value": "90% (active)"}, {"measurement": "growth inhibition", "setting": "[10]; at 1.2 µM", "value": -2, "unit": "%"}, {"measurement": "growth inhibition", "setting": "[10]; at 3.7 µM", "value": -2, "unit": "%"}, {"measurement": "growth inhibition", "setting": "[10]; at 11.0 µM", "value": 0, "unit": "%"}, {"measurement": "growth inhibition", "setting": "[10]; at 33.0 µM", "value": 18, "unit": "%"}, {"measurement": "growth inhibition", "setting": "[10]; at 100.0 µM", "value": "88% (active)"}, {"measurement": "growth inhibition", "setting": "[11]; at 1.2 µM", "value": -2, "unit": "%"}, {"measurement": "growth inhibition", "setting": "[11]; at 3.7 µM", "value": 0, "unit": "%"}, {"measurement": "growth inhibition", "setting": "[11]; at 11.0 µM", "value": 7, "unit": "%"}, {"measurement": "growth inhibition", "setting": "[11]; at 33.0 µM", "value": 40, "unit": "%"}, {"measurement": "growth inhibition", "setting": "[11]; at 100.0 µM", "value": "90% (active)"}, {"measurement": "growth inhibition", "setting": "[12]; [14]", "value": 4, "unit": "%"}, {"measurement": "growth inhibition", "setting": "[12]; [15]", "value": 41, "unit": "%"}, {"measurement": "growth inhibition", "setting": "[12]; at 50.0 µM", "value": "96.2% (active)"}, {"measurement": "growth inhibition", "setting": "[13]; at 1.2 µM", "value": 3, "unit": "%"}, {"measurement": "growth inhibition", "setting": "[13]; at 3.7 µM", "value": 9, "unit": "%"}, {"measurement": "growth inhibition", "setting": "[13]; at 11.0 µM", "value": 26, "unit": "%"}, {"measurement": "growth inhibition", "setting": "[13]; at 33.0 µM", "value": "73% (active)"}, {"measurement": "growth inhibition", "setting": "[13]; at 100.0 µM", "value": "96% (active)"}]}]}
